The results in this text go back to PubChem BioAssay (NCATS).

Results filed as inconclusive are left out. A call without a number means that no potency is given here. Calls of active or inactive are those of the source. The call rests on the fitted dose curve; in most records, active means well fitted inhibition curve with a large enough effect; inconclusive means small, poorly fitted or top-dose-only effect; inactive means flat fitted curve, though single readings scatter.

This experiment addresses Aldehyde dehydrogenase, mitochondrial (Homo sapiens) (UniProt P05091). The experiment is described as follows: qHTS for Inhibitors of the Aldehyde Dehydrogenase Family (ALDH2) Primary screen (AID 2061308). Further: nearly all actives have a fitted effect of over 55% in size. To be noted: ALDH2 enzyme inhibition qHTS, 1536-well; series mostly up to 56 µM.
Consider `O=C(O)CCc1nccc2c1[nH]c1ccccc12`, for which the Potency entry is “inactive”.

Regarding `Cc1c(-c2ccc3c(c2)OCO3)oc2ccc(C(O)C(C)O)cc12` (centres undefined), the Potency entry was “inactive”.

`C/C=C1\[C@H](OC2OC(COC3OC(CO)C(O)C(O)C3O)C(O)C(O)C2O)OC=C(C(=O)OC)[C@H]1CC(=O)OCCc1ccc(O)cc1` (some centres undefined): the Potency entry was “inactive”.

As for `C[C@@H]1O[C@@H](O[C@H]2[C@H](OC(C#N)c3ccc(O)cc3)O[C@H](CO)[C@@H](O)[C@@H]2O)[C@H](O)[C@H](O)[C@H]1O` (some centres undefined), the Potency entry is “inactive”.

On to `COc1cc(/C=C/C(=O)OC[C@H]2O[C@@H](OC3CC(C)=C(C(=O)O)C(C)(C)C3)[C@H](O)[C@@H](O)[C@@H]2O)cc(OC)c1O` (some centres undefined), for which the Potency result is “inactive”.

Regarding `CC1CCC2(O1)C(C)(C)CC(O[C@@H]1O[C@H](CO[C@@H]3OC[C@](O)(CO)[C@H]3O)[C@@H](O)[C@H](O)[C@H]1O)CC2(C)O` (some centres undefined), the Potency entry is “inactive”.

With `O=C(OC[C@H]1O[C@H](O[C@]2(CO)O[C@H](CO)[C@@H](O)[C@@H]2O)[C@H](O)[C@@H](O)[C@@H]1O)c1ccccc1`, the Potency result was “inactive”.

Consider `CC1CCC2C(C(=O)O)=COC(O[C@@H]3O[C@H](CO)[C@@H](O)[C@H](O)[C@H]3O)C12` (some centres undefined), for which the Potency result was “inactive”.

Consider `CC(C)CC1NC(=O)C2CC3(O)c4ccccc4NC3N2C1=O` (centres undefined), for which the Potency entry is “inactive”.

With `O=C(NO)c1ccc(CC(=O)N(CCO)c2ccccc2)cc1`, the Potency entry is “inactive”.

Regarding `COc1ccc(-c2ccc3c(N4CCOCC4C)nc(N4CCOCC4C)nc3n2)cc1CO` (centres undefined), the Potency result was “inactive”.

As to `N#Cc1cnc2c(Cl)cc(NCc3cn(CCN4CCCCCC4)nn3)cc2c1Nc1ccc(F)c(Cl)c1`, the Potency result was “inactive”.

Regarding `O=C(c1ccc(C#Cc2cccc(F)c2)cn1)N1CC2CC2C1` (centres undefined), the Potency entry was “inactive”.

Turning to `Fc1ccc(CN2CCC(Nc3ccc(C(F)(F)F)nn3)CC2)cc1F`, the Potency entry was “inactive”.

As to `C=C[C@H]1[C@H](O[C@@H]2O[C@H](CO)[C@@H](O)[C@H](OC(=O)/C=C/c3ccc(O)c(OC)c3)[C@H]2O)OC=C2C(=O)OCC[C@]21O`, the Potency result was “inactive”.

Turning to `CC1CCC2C(C(=O)O)=CC3(O)CC(C)(C)CC123` (centres undefined), the Potency entry is “inactive”.

As for `C/C=C1/CC2C(=O)Nc3cc(O)c(OC)cc3C(=O)N2C1` (centres undefined), the Potency result is “inactive”.

`O=C(/C=C/c1ccc(O)cc1)O[C@H]1[C@@H]2C=CO[C@@H](O[C@@H]3O[C@H](CO)[C@@H](O)[C@H](O)[C@H]3O)[C@@H]2[C@@]2(CO)O[C@@H]12`: the Potency result is “inactive”.

Take `COc1cc2c(cc1O)C1(Cc3ccc4c(c3C1=O)OCO4)N(C)CC2` (centres undefined): the Potency result is “inactive”.

Regarding `C[C@@H]1O[C@@H](O[C@H]2[C@@H]3C=CO[C@@H](O[C@@H]4O[C@H](CO)[C@@H](O)[C@H](O)[C@H]4O)[C@@H]3[C@@]3(CO)O[C@@H]23)[C@H](OC(=O)/C=C/c2ccc(O)c(O)c2)[C@H](O)[C@H]1O`, the Potency result is “inactive”.

Consider `CC1=C2C[C@H]3OC(=O)[C@H](O)[C@@]4(O)[C@@H](C)[C@@H](O)[C@H](O)C([C@@]2(C)[C@H](O)[C@@H](O)C1)[C@@]34C` (some centres undefined), for which the Potency entry was “inactive”.

Turning to `CC/C=C\C(O)C(O)C1=C(C)C(=O)C2(O1)C(=O)NC(OC)(C(=O)c1ccccc1)C2O` (centres undefined), the Potency entry was “inactive”.

On to `C[C@@H](OC(=O)/C=C/c1ccc(O)cc1)C1=C[C@]2(C=C[C@@H]3C(C(=O)O)=CO[C@@H](O[C@@H]4O[C@H](CO[C@@H]5O[C@H](CO)[C@@H](O)[C@H](O)[C@H]5O)[C@@H](O)[C@H](O)[C@H]4O)[C@@H]32)OC1=O`, for which the Potency result is “inactive”.

Take `C[C@@H]1O[C@@H](O[C@H]2[C@H](O)[C@@H](O)[C@H](OC(=O)[C@]34CCC(C)(C)C[C@H]3C3=CCC5[C@@]6(C)CC[C@H](O[C@@H]7O[C@H](C(=O)O)[C@@H](O)[C@H](O)[C@H]7O)C(C)(C)C6CC[C@@]5(C)[C@]3(C)CC4)O[C@@H]2CO)[C@H](O)[C@H](O)[C@H]1O` (some centres undefined): the Potency entry is “inactive”.

As for `CC1(C)CC[C@]2(CO[C@@H]3O[C@H](CO)[C@@H](O)[C@H](O)[C@H]3O)[C@@H](O)C[C@]3(C)C(=CCC4[C@@]5(C)CC[C@H](O[C@@H]6O[C@H](CO[C@@H]7O[C@H](CO[C@@H]8OC[C@@H](O)[C@H](O)[C@H]8O)[C@@H](O)[C@H](O)[C@H]7O)[C@@H](O)[C@H](O)[C@H]6O)C(C)(C)C5CC[C@]43C)[C@@H]2C1` (some centres undefined), the Potency entry is “inactive”.

On to `COc1cccc2cc3c(c(O[C@@H]4O[C@H](CO[C@@H]5O[C@H](CO)[C@@H](O)[C@H](O)[C@H]5O)[C@@H](O)[C@H](O)[C@H]4O)c12)C(C)OC3=O` (some centres undefined), for which the Potency result is “inactive”.

Consider `Cc1cc(N(C)C)ccc1-c1nc2ccc(-c3nc4ccc(N5CCN(C)CC5)cc4[nH]3)cc2[nH]1`, for which the Potency entry was “inactive”.

As for `CC1(C)C(O)CCC2(C)C1C(O)C=C1COC(=O)C12O` (centres undefined), the Potency result is “inactive”.

Turning to `C(#Cc1nc2ncccc2nc1OCCN1CCCC1)c1ccccc1`, the Potency result is “inactive”.
